According to ChEMBL document CHEMBL3988442, “University of Dundee, Small-Polar-MMV Screening Library” (2021):

These molecules were tested against T1, Aspartate--tRNA(Asp/Asn) ligase (Mycobacterium tuberculosis (strain ATCC 25618 / H37Rv)) (UniProt P9WFW3) (assay: Assay for Asp RNA synthetase-1 from Mycobacterium tuberculosis). Conditions: 30 µM.
T1 sequence (whole entry): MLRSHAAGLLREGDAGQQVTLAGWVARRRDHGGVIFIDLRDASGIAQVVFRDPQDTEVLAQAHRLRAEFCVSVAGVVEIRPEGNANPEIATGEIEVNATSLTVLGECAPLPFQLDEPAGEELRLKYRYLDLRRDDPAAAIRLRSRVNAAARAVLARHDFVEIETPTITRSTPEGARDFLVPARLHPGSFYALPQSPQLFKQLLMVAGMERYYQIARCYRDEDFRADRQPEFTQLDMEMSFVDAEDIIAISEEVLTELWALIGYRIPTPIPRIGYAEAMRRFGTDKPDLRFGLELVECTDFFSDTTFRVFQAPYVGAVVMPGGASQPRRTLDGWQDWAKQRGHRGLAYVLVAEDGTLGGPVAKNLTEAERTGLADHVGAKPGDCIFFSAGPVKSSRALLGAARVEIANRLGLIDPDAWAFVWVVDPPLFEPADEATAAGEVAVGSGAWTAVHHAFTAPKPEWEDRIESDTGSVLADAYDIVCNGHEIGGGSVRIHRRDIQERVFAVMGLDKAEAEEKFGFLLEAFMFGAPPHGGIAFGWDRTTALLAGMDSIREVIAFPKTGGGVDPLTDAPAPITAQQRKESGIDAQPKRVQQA
Assay type: functional
Design: scale not given: in the data most compounds retested in dose-response had high values
Molecule CCS(=O)(=O)c1ccc(N2CCC(NC(=O)CCC(C)C)CC2)cc1 has a Percent Effect of -2.31%. In the case of CCc1nc(NS(=O)(=O)c2ccc(C)cc2Cl)no1, the Percent Effect is reported as -5.6%. For Cc1cc(C)n(CC(=O)N(C)Cc2csc(-c3cccs3)n2)c(=O)n1, the Percent Effect was -0.356%. Work on CCCSCC(=O)Nc1ncn(CC(=O)NCc2ccccc2)n1 yielded a Percent Effect of 1.55%. Work on CCc1nc(CNC(=O)Nc2ccc(C(=O)NC)cc2C)cs1 yielded a Percent Effect of -0.0804%. CN(C)CCn1c(=O)oc2ccc(NC(=O)c3cc(Cl)c[nH]3)cc21 was tested, and the Percent Effect was 5.07%. O=C(c1cnn(-c2ccccc2F)c1)N1CCN(CCO)CC1 showed a Percent Effect of -3.94%. In the case of NC(=O)C1CCCN1Cc1cccc(NC(=O)c2ccsc2)c1 (stereo not given), the Percent Effect is reported as 2.98%. Work on CCC(CO)N(Cc1ccccn1)C(=O)c1ccc2c(c1)CCO2 (stereo not given) yielded a Percent Effect of -5.37%. In the case of O=c1oc(-c2cccs2)nn1CC(O)c1ccc(F)cc1 (stereo not given), the Percent Effect is reported as -0.425%. Molecule CN(Cc1ccccc1)C1(C(=O)O)Cc2ccccc2C1 has a Percent Effect of -1.53%. CC(NC(=O)NCCCn1cccn1)c1cccnc1 (stereo not given) was tested, and the Percent Effect was -3.83%. Molecule O=C(NCCc1ccncc1)C1CCN(Cc2ccco2)CC1 has a Percent Effect of -3.6%. Molecule COc1cccc(-c2noc(-c3ccc(NCC4CC4)nc3)n2)c1OC has a Percent Effect of -3.57%. In the case of N#CC(Sc1nnnn1C1CCOCC1)C1CCCCC1 (stereo not given), the Percent Effect is reported as -2.4%. Work on CCc1nc(NS(=O)(=O)c2ccc(F)cc2C)no1 yielded a Percent Effect of -2.08%. In the case of COC(=O)c1cccc(C(=O)N2CCCCC2CCn2ccnc2C)c1 (stereo not given), the Percent Effect is reported as 0.586%. For Cc1ccc2ncnc(N3CCOCC3c3c(C)nn(C)c3C)c2c1 (stereo not given), the Percent Effect was -0.356%. Work on CCNC(=O)c1ccc(N2CCCC(c3nccn3C(C)C)C2)nc1 (stereo not given) yielded a Percent Effect of -3.8%. O=C1N(Cc2cccc(F)c2F)CCCC1(O)CN1CCCOCC1 (stereo not given) was tested, and the Percent Effect was -2.15%. For CCCC(NC(=O)c1ccc(OC)cc1F)c1nnn[nH]1 (stereo not given), the Percent Effect was -1.41%. CC(C)N1CCC(NCc2cccnc2N(C)Cc2ccccc2)CC1 showed a Percent Effect of -1.94%. For COc1cc(C)c(CN2CCC3(CC2)C(C(=O)O)CC(=O)N3C)cc1C (stereo not given), the Percent Effect was -0.678%. With CSCCC1c2nc[nH]c2CCN1Cc1ccnc2ccccc12 (stereo not given) the Percent Effect was 5.78%. For CCCOCCN1CCC2(CC1)CC(c1ccccc1)C(=O)N2C (stereo not given), the Percent Effect was -5.14%. Work on O=S(=O)(Cc1ccccc1F)NCCCN1CCCCC1 yielded a Percent Effect of 0.172%. Work on O=C1CC(c2cccs2)c2cnn(C3CCCC3)c2N1 (stereo not given) yielded a Percent Effect of -1.62%. With COc1ccccc1CN1C(=O)O[C@@H]2CN(c3nccs3)C[C@@H]21 the Percent Effect was -1.39%. For CSc1cccc(CN(C)C(=O)C2CC(=O)N(CCN(C)C)C2)c1 (stereo not given), the Percent Effect was -2.59%. For O=C(c1cncc(N2CCC(O)(CO)CC2)n1)N1CCCC1, the Percent Effect was -3.27%. Work on CCc1ncc(C(=O)NCCNC(=O)Cc2ccc(F)cc2)s1 yielded a Percent Effect of -2.42%. In the case of CN(C)CCn1c(=O)oc2ccc(NC(=O)CC(C)(C)C)cc21, the Percent Effect is reported as 0.793%. CCOc1ncccc1CNC(=O)N1CCCC1c1cc(C)no1 (stereo not given) showed a Percent Effect of -2.06%. COc1nc(C)c(C(=O)N(C)Cc2nc(-c3ccccn3)no2)s1 showed a Percent Effect of 1.83%. Work on Cc1c[nH]c(CN(C)C(=O)c2cccc(CCC(C)(C)O)c2)n1 yielded a Percent Effect of -1%. CC(C)c1noc(CN2CCC3(CCCO3)CCC2=O)n1 (stereo not given) was tested, and the Percent Effect was -1.21%. Work on COC1CCN(C(=O)c2c(Cl)c3ccccc3n2C)CC1 yielded a Percent Effect of -5.5%. For O=C(O)c1ccc(F)c(S(=O)(=O)Nc2ccc(-n3cccn3)c(Cl)c2)c1, the Percent Effect was -5.11%. In the case of COc1cc(CNC(=O)NCCCF)cc(Br)c1OC, the Percent Effect is reported as -0.885%. In the case of Cc1cnn(C2CN(CC(O)c3ccc(F)cc3)C2)c1 (stereo not given), the Percent Effect is reported as -2.19%.
